Bioassay records (PubChem)
TRHR PAM: qHTS for Small Molecule Agonists and Allosteric Enhancers of Human TRH Receptor: Primary Screen for Enhancers; TRHR cells, fluo-8 calcium fluorescence, EC20 TRH enhancement; enhancement, % at 2 µM; Thyrotropin-releasing hormone receptor (Homo sapiens), P34981; actives 0.66% (n = 360,000); in the data active means enhancement above about 30%; further: 0% is about no effect
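Enhancer read-out: after compound pinning and an initial kinetic agonist-mode read, an EC20 of TRH (10 nM final) was injected and fluo-8 calcium signal (Ex 480/Em 530) followed at 1 s/cycle for 100 cycles in TRHR-expressing cells.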
GLP1R ag: qHTS of GLP-1 Receptor Agonists; Glucagon-like peptide 1 receptor (Homo sapiens), P43220; HEK293 GLP-1R CRE-luciferase, luminescence, 4-6 h; cells express a hypersensitive GLP-1R form; Potency, µM (doses to about 45.6 µM), inactives show top-dose activation, hits mostly activators; actives 0.007% (n = 380,000); AID 624172, 2012; further: potency means the concentration at half of the fitted maximal effect; % of control where 0% means no effect
HEK293 tox: qHTS of GLP-1 Receptor Inverse Agonists: Cytotox Screen | HEK293 cAMP-luciferase reporter cells, luminescence, 24 h | AID 624418, 2012 | Potency, µM (titrated, usually from 38.3 µM), inactives show at the highest dose activity change, negative = inhibition, usual class: inhibitors | actives 0.13% (n = 410,000);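 further: loss of luciferase light is scored as toxicity; potency means the concentration at half of the fitted maximal effect; on the % scale 0 is the no-effect control and ±100 the full control effect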
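1536-well qHTS counterscreen of the MLSMR; 200 cells/uL, 12 h pre-incubation, 23 nL cpd, 24 h at 37 deg C 5% CO2, luciferase detection reagent, 12 min RT, luminescence. Inhibition = undesired.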
GLP-1R inv ag: qHTS of GLP-1 Receptor Inverse Agonists (Inhibition Mode). actives 1.6% (n = 410,000). Glucagon-like peptide 1 receptor (Homo sapiens), P43220. Potency, µM (titrated, usually from 38.3 µM), inactives show at the highest dose activity change, negative = inhibition, hits mostly inhibitors. HEK293 GLP-1R CRE-luciferase, luminescence, 24 h; GLP-1R form is constitutively active; further: potency means the concentration at half of the fitted maximal effect; on the % scale 0 is the no-effect control and ±100 the full control effect; nearly all actives have a fitted effect of over 55% in size
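Seeding at 200 cells/uL, 12 h culture, 24 hr compound treatment, then luciferase reagent and a luminescence read; cells are HEK293 stably expressing a constitutively active GLP-1R plus cAMP-responsive luciferase.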
TRHR ag: qHTS for Small Molecule Agonists and Allosteric Enhancers of Human TRH Receptor: Primary Screen for Agonists. TRHR cells, calcium flux fluo-8, FDSS agonist mode. activation, % at 2 µM. actives 0.18% (n = 360,000); in the data active means activation above about 30%; further: 0% is about no effect
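Fluo-8-loaded TRHR cells; 10 s baseline, compound added, kinetic Ca2+ fluorescence read 1/s, agonist mode.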
PTHR1 agonist: qHTS for PTHR1 Agonists: Primary Screen; HEK293 GP2 PTHR1 cells, GloSensor cAMP luminescence, 1 h; actives 0.075% (n = 410,000); Potency, µM (top dose mostly 115 µM), for the others: top-dose activation, usual class: activators; Parathyroid hormone/parathyroid hormone-related peptide receptor (Homo sapiens), Q03431; further: potency means the concentration at half of the fitted maximal effect; nearly all actives have a fitted effect of over 55% in size
Target sequence (Q03431 whole entry, looked up): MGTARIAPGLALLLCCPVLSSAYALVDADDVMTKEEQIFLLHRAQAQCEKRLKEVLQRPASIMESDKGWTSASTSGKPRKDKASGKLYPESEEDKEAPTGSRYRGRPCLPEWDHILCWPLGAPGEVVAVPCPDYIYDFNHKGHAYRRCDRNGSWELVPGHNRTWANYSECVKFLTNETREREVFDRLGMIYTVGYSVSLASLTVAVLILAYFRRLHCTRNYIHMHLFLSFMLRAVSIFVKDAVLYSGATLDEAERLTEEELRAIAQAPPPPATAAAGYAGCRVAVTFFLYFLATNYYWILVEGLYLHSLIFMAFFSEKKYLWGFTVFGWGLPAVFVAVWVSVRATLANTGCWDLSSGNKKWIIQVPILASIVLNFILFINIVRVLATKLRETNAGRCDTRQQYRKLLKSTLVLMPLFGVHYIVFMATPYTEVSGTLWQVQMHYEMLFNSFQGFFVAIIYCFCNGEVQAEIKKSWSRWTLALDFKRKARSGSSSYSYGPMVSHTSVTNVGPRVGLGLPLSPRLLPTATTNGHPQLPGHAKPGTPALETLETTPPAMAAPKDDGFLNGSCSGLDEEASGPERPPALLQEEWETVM
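HEK-293-derived GP2 cells expressing PTHR1 and a GloSensor cAMP reporter, 3,000/well, plated overnight, given luciferin plus IBMX (each 0.5 mM as added) for 1 h at 37 °C, then compound for 1 h at 37 °C. Luminescence was read after 15 min at room temperature.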
* marks the source's active call; other numbers are inactive results; i = inactive; ? = inconclusive; . = no result given; [ ] = remark or other dose. An excerpt weighted towards active compounds, which were near 2.4% of everything screened. Unless noted, the call rests on the fitted dose curve; in most records, active means well fitted curve in the direction sought with a large enough effect; inconclusive means small, poorly fitted or top-dose-only effect, or another doubt; inactive means no such curve, though single readings can be large; an effect the other way counts as inactive or inconclusive.

SMILES | TRHR PAM | GLP1R ag | HEK293 tox | GLP-1R inv ag | TRHR ag | PTHR1 agonist
O=C(CC(c1ccccc1)c1cc(Br)ccc1O)N1CCCCC1 (stereo not given) | 2 | 10% | -21% | 10µM* | -1 | -13%
COc1ccc(N2CCN(S(=O)(=O)c3ccc(-n4cnnn4)c(C)c3)CC2)cc1 | -1 | -4% | -10% | 4% | 0 | i
Cc1ccc(C(=O)Nc2nc3nc(C)cc(=O)n3[nH]2)cc1 | 0 | . | 1% | 1% | 0 | 2%
CCN(CC)C(=O)[C@H]1C[C@H](CC(=O)NCCCOC)C(=O)N2CCc3c([nH]c4cc(-c5ccco5)ccc34)[C@]12C | . | 0% | 1% | -1% | . | -8%
COc1ccc(OC)c(NC(=S)N(CCc2c(C)[nH]c3ccccc23)Cc2cccs2)c1 | -2 | 8% | -3% | ? | 1 | -49%
CCOc1ccc(C(=O)NCC(=O)OCc2cc(C(C)=O)ccc2OC)cc1 | -9 | 13% | -4% | 9% | 1 | -10%
O=C(CCCn1c(=O)[nH]c2ccsc2c1=O)N1CCN(c2ccccn2)CC1 | 30* | 8% | -5% | 10% | 0 | i
Cc1cc(CNC(=O)C2CCC(=O)N(Cc3cccc(C(F)(F)F)c3)C2)no1 (stereo not given) | 31* | 1% | -4% | 4% | 0 | i
O=C(NCc1ccccc1)C(=O)Nc1cccc(C(=O)O)c1 | 5 | -6% | 2% | 4.5µM* | 1 | -12%
CCS(=O)(=O)N1CC(=O)N(c2ccc(C)c(C)c2)C(C)(C(=O)NC2CCCCC2)C1 (stereo not given) | 42* | . | -14% | 6% | 0 | i
CCS(=O)(=O)c1nc(S(=O)(=O)c2ccc(C)cc2)c(NC)s1 | 0 | . | 3% | 1% | 0 | i
CC(C)[C@H](NS(=O)(=O)c1cccc(C(F)(F)F)c1)C(=O)OCC(N)=O | 39* | 4% | 2% | 33% | 2 | i
Nc1c(C(=O)Nc2nccs2)sc2nc(-c3cccs3)cc(C(F)(F)F)c12 | 28 | -27% | 36% | 0% | -1 | i
CCc1cc(=O)oc2cc(O[C@@H]3O[C@H](CO)[C@@H](O)[C@H](O)[C@H]3O)c(Cl)cc12 | 33* | 11% | 4% | 7% | 1 | i
Fc1ccc(C2c3[nH]c4ccccc4c3CCN2Cc2cccn2-c2ncccn2)cc1 (stereo not given) | 24 | 3% | -22% | 11µM* | 1 | -17%
CCOc1ccc(NC(=O)N(Cc2cn(CC)c3ccccc23)C2CCCCCC2)cc1 | -5 | . | -30% | 11µM* | -2 | -24%
O=C(c1ccco1)N1CCN(C(=O)N2c3ccccc3Sc3ccccc32)CC1 | -9 | 23% | 3.2µM* | ? | -2 | i
CCC1CCCCN1C(=O)CSc1nnc(-c2c[nH]c3ccccc23)o1 (stereo not given) | -6 | 5% | -26% | 11µM* | 0 | i
Cc1cccc(N2C(=O)c3cccc4cccc(c34)C2=O)c1 | 1 | 7% | 2% | 14% | 0 | i
COCCCN(C(=O)CC1OC(=O)c2ccccc21)c1c(N)n(Cc2ccccc2)c(=O)[nH]c1=O (stereo not given) | -9 | 3% | 12% | -1% | 1 | -24%
C=C(C)COc1ccc(-c2ncnc(C(F)(F)F)c2-c2ccc(OC)cc2)c(O)c1 | 5 | 18% | 2% | 7.9µM* | 0 | -10%
COc1ccccc1C(=O)Nc1ccncc1 | 35* | -6% | -8% | 10% | 0 | i
O=C(NCc1ccc(F)cc1)C(Cc1ccccc1)n1cccc1 (stereo not given) | -4 | 3% | 2% | 11µM* | 0 | -15%
COCCNC(=O)CCc1c(C)nc2c(c(C)nn2-c2ccc(C)cc2)c1C | 1 | -2% | 11% | -5% | 0 | -22%
CSc1nnc(N2C(=O)C(O)=C(C(=O)c3ccco3)C2c2ccccc2F)s1 (stereo not given) | 3 | -1% | 74% | -1% | 23 | -2%
SMILES | TRHR PAM | GLP1R ag | HEK293 tox | GLP-1R inv ag | TRHR ag | PTHR1 agonist
CC(C)c1nc2ccc(C(=O)NCCCN3CCN(c4cccc(Cl)c4)CC3)cc2o1 | 4 | . | -17% | 10µM* | 0 | i
COc1ccccc1OCCCn1c(C2CC(=O)N(c3ccccc3Cl)C2)nc2ccccc21 (stereo not given) | -5 | . | -23% | ? | -1 | i
O=C1[C@H]2[C@@H](c3ccc(F)cc3)N3C(=O)N(c4cccc(Br)c4)C(=O)[C@@]3(Cc3ccccc3)[C@H]2C(=O)N1C1CCCCC1 | 4 | 0% | 7% | 2.8µM* | 1 | -16%
FC(F)(F)c1ccc(Oc2ccc3ccccc3c2Br)nc1 | 1 | 10% | 20% | 10µM* | 0 | -38%
O=C(c1ccc(NS(=O)(=O)c2ccc3c(c2)OCCO3)cc1)N1CCCCC1 | -6 | 2% | 6% | 9% | -1 | -33%
O=C(Nc1cccc([N+](=O)[O-])c1)NC1CCCCCCC1 | -5 | 4% | -6% | 10µM* | 1 | -26%
Nc1nonc1C(=O)N/N=C/c1cc(Br)ccc1O | 11 | 0% | -7% | ? | 45* | -12%
O=C1C=CC(=O)N1Nc1ccc(Br)cc1 | 33* | -2% | 5% | 0% | 1 | -2%
CCN(CC)C(=S)SCC(=O)NC12CC3CC(CC(C3)C1)C2 | -1 | 18% | 0% | 2.8µM* | 0 | -28%
Cc1cc(C)c2nc(N(CCCN(C)C)C(=O)C3=COCCO3)sc2c1 | 1 | -9% | ? | 4.5µM* | 4 | -6%
Cc1ccc(C)c(S(=O)(=O)NCc2ccc(C(=O)N3CCN(C)CC3)cc2)c1 | 4 | -10% | 14% | 3% | 0 | i
COc1cc(CN2CC(=O)N(c3ccccc3Cl)C2=S)cc(OC)c1OC | -2 | -3% | -7% | ? | 0 | -91%
CCCN1C(=O)/C(=C/c2c(NCCCOC(C)C)nc3c(C)cccn3c2=O)SC1=S | 4 | 1% | -3% | 6% | 15 | i
Cc1cc2cc(CNC(=S)Nc3ccc(OC(F)(F)F)cc3)ccc2[nH]1 | 4 | -3% | ? | 11µM* | 0 | i
